Assay outcomes as filed in PubChem BioAssay.
GoLoco inh red – blocks human Gai1 binding to RGS12 GoLoco peptide, red readout. Potency, µM (doses to about 61.6 µM), usual class: inhibitors. hit rate 0.44% among 230,000. Gai1:RGS12 GoLoco peptide FP, rhodamine, 10 min. P63096; active = well fitted inhibition curve with a large enough effect, not every such curve was filed as active; inactive = no such curve, though single readings can be large or run the other way; note: nearly all actives have a fitted effect of over 30% in size
Tb PFK inh-1 – blocks T. brucei phosphofructokinase. O15648. T. brucei PFK, ADP-Glo luminescence. Potency, µM (doses to about 57.5 µM), usual class: inhibitors. hit rate 0.17% among 330,000; note: nearly all actives have a fitted effect of over 60% in size
Target sequence (O15648 whole entry, looked up): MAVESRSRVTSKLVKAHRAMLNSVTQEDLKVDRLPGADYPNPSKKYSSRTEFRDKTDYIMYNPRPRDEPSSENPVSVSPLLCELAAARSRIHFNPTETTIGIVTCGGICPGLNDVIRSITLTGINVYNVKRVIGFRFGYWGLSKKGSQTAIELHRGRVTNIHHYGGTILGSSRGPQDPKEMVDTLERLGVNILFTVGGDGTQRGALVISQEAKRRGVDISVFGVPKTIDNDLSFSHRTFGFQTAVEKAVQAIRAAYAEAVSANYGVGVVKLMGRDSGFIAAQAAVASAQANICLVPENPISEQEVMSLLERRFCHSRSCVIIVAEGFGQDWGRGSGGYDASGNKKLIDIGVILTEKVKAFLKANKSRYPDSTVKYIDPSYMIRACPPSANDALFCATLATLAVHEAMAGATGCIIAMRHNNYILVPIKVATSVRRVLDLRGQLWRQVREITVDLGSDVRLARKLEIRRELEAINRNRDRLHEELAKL
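1.25 nM PFK with 0.5 mM F6P and 0.1 mM ATP in 0.1 M TEA pH 8.0, 5 mM MgCl2, incubated 45 min at room temperature; ADP measured by ADP-Glo luminescence; compounds titrated up to 57 uM.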
NPSR antagonist – neuropeptide S receptor (human) antagonism, cAMP. Q6W5P4. CHO-NPSR cells, cAMP TR-FRET, antagonist mode. Potency, µM (series often up to 38.3 µM), most hits filed as inhibitors. hit rate 1% among 220,000; note: nearly all actives have a fitted effect of over 50% in size
MBNL1 CUG block – blocks human MBNL1 binding to CUG repeat RNA | Q9NR56 | TR-FRET MBNL1-His/biotin-(CUG)12 binding, 665/545 ratio | Potency, µM (highest dose often 57.5 µM), actives largely listed as inhibitors | hit rate 0.036% among 280,000 | AID 2675; active = well fitted inhibition curve with a large enough effect in the signal ratio, with a control signal flat, not every such curve was filed as active; inconclusive = small, poorly fitted or top-dose-only effect, or effect the other way, or a change in a side signal; inactive = no such curve, though single readings can be large or run the other way; the % refers to the signal ratio
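Ratiometric TR-FRET (665 over 545 nm, excitation 340 nm) tracks disruption of MBNL1-His/biotin-(CUG)12 complex after 60 min at room temperature, with compounds at 92 nM to 58 uM final.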
IMPase Li cell – IMPase inhibition in cells with lithium potentiation. CHO-M1 cells, IP1 TR-FRET (IP-One), carbachol + lithium. Potency, µM (doses to about 59.4 µM), actives largely listed as inhibitors. hit rate 0.35% among 210,000;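 note: IP1 builds up when IMPase is blocked and the TR-FRET signal falls; nearly all actives have a fitted effect of over 50% in size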
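CHO-M1, 2000 cells/well, 16–30 h culture; cpd + low Li+, 30 min 37C; lysis with d2-IP1/Eu-anti-IP1 Ab, 10 min RT; TR-FRET 665/620 ratio and 620 channel; AC50 via Hill.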
Tb PFK KinaseGlo – inhibits T. brucei PFK measured by ATP depletion; shares compounds with Tb PFK inh-1; Tb PFK enzyme, ATP depletion, Kinase-Glo Plus luminescence; Potency, µM (highest dose often 57.5 µM); hit rate 47% among 1,100; calls by dose curve; note: nearly all actives have a fitted effect of over 60% in size
Tb PFK inh-2 – validation of T. brucei phosphofructokinase inhibitors; hit rate 41% among 1,100; shares compounds with Tb PFK inh-1; purified T. brucei PFK, ADP-Glo luminescence, 45 min; Potency, µM (doses to about 57.5 µM), usual class: inhibitors; note: nearly all actives have a fitted effect of over 60% in size
Numbers stand for hits; [ ] = remark or other dose. Many of the other results were omitted from the sample, so hits are more common in it than they were. Unless noted, calls come from the whole dose curve; as a rule, active = well fitted curve in the direction sought with a large enough effect; inconclusive = small, poorly fitted or top-dose-only effect, or another doubt; inactive = no such curve, though single readings can be large; an effect the other way counts as inactive or inconclusive.

What do the screens show for `Fc1ccc(C2CC(c3ccco3)=Nc3ccccc3S2)cc1` (centres undefined)?
GoLoco inh red: inactive; Tb PFK inh-1: inconclusive; NPSR antagonist: inactive; MBNL1 CUG block: inactive; IMPase Li cell: inactive; Tb PFK KinaseGlo: inactive; Tb PFK inh-2: inactive

How did C(=C/c1ccccc1)/CN1CCN(CCOC(c2ccccc2)c2ccccc2)CC1 do in these assays?
GoLoco inh red: inactive; IMPase Li cell: inactive

What do the screens show for `CCN(CC)C(=O)c1ccc(NC(=O)COC(=O)c2ccc(Cl)s2)cc1`?
Tb PFK inh-1: inactive

What do the screens show for `COc1ccc(C(=O)Nc2ccccc2C(=O)NC(C(=O)NCc2ccco2)C(C)C)cc1` (centres undefined)?
GoLoco inh red: inactive; Tb PFK inh-1: inactive; NPSR antagonist: inactive; MBNL1 CUG block: inactive; IMPase Li cell: inconclusive

How did COc1ccc2c(CC(=O)OCC(=O)Nc3cccc(C)c3)coc2c1 do in these assays?
Tb PFK inh-1: inconclusive; Tb PFK KinaseGlo: inconclusive; Tb PFK inh-2: inconclusive

What do the screens show for `NS(=O)(=O)c1ccc(NC(=O)COc2ccc(Cl)cc2)cc1`?
Tb PFK inh-1: 1.9µM; MBNL1 CUG block: inactive; Tb PFK KinaseGlo: 1.07µM; Tb PFK inh-2: inconclusive

Results for O=C(Nc1ccc(Cl)cc1C(=O)c1ccccc1Cl)c1ccco1 ?
GoLoco inh red: inactive; Tb PFK inh-1: inactive; NPSR antagonist: inactive; MBNL1 CUG block: inactive; IMPase Li cell: inactive

Results for CC1CC2CC(=O)C3CCCN4CCCC2[C@]34C1 (some centres undefined) ?
GoLoco inh red: inactive; IMPase Li cell: inactive

How did C=C(Cl)Cl do in these assays?
GoLoco inh red: inactive; IMPase Li cell: inactive

What do the screens show for `Cc1cccc(NC(=O)COC(=O)c2cc(C)n(C3CC3)c2C)c1`?
Tb PFK inh-1: inactive

How did c1ccc(CCNCc2ccccc2)cc1 do in these assays?
GoLoco inh red: inactive; Tb PFK inh-1: inactive; NPSR antagonist: inactive; MBNL1 CUG block: inactive; IMPase Li cell: inactive

What do the screens show for `C=CCCC#N`?
GoLoco inh red: inactive; IMPase Li cell: inactive

How did CO[C@@H]([CH2][Hg])CN1C(=O)c2ccccc2S1(=O)=O.Cn1c(=O)c2nc[nH]c2n(C)c1=O do in these assays?
GoLoco inh red: inactive[14.2 µM]; IMPase Li cell: inactive

Results for C=CCSC1=N/C(=C\c2cc(OC)c3c(c2)OCO3)C(=O)S1 ?
GoLoco inh red: inactive; Tb PFK inh-1: inconclusive; NPSR antagonist: inactive; MBNL1 CUG block: inactive; IMPase Li cell: inactive

How did COc1cccc(CC(=O)Nc2ccc(S(=O)(=O)Nc3nccs3)cc2)c1 do in these assays?
Tb PFK inh-1: 19µM; Tb PFK KinaseGlo: 19µM; Tb PFK inh-2: inconclusive

What do the screens show for `O=C(Cc1ccc(F)cc1)Nc1ccc(S(=O)(=O)N2CCCC2)cc1`?
Tb PFK inh-1: 17µM; Tb PFK KinaseGlo: inconclusive; Tb PFK inh-2: inconclusive

How did ClC(Cl)(c1nnnn1-c1ccccc1)c1nnnn1-c1ccccc1 do in these assays?
GoLoco inh red: inactive; Tb PFK inh-1: 11µM; NPSR antagonist: inactive; IMPase Li cell: inactive; Tb PFK KinaseGlo: 3.4µM; Tb PFK inh-2: 11µM

How did NCCc1ccc(S(=O)(=O)O)cc1[N+](=O)[O-] do in these assays?
GoLoco inh red: inactive[14.2 µM]; IMPase Li cell: inactive

What do the screens show for `C=C(C)C(=O)CP(=O)(OCC)OCC`?
GoLoco inh red: inactive; IMPase Li cell: inactive

What do the screens show for `O=C(Cc1ccc(Br)cc1)Nc1ccc(S(=O)(=O)Nc2ncccn2)cc1`?
Tb PFK inh-1: 24µM; MBNL1 CUG block: inactive; Tb PFK KinaseGlo: 21µM; Tb PFK inh-2: 21µM

What do the screens show for `O=c1[nH]c(=O)n([C@H]2C[C@H](O)[C@@H](CO)O2)cc1/C=C/Br`?
GoLoco inh red: inactive; NPSR antagonist: inconclusive; IMPase Li cell: inactive

Results for COc1cccc(N2CCN(Cc3cccc(Cl)c3)CC2)c1 ?
GoLoco inh red: inactive; Tb PFK inh-1: inactive; NPSR antagonist: inactive; MBNL1 CUG block: inactive; IMPase Li cell: inactive

Results for CC[C@]1(OC(=O)CN)C(=O)OCc2c1cc1n(c2=O)Cc2cc3ccccc3nc2-1 ?
GoLoco inh red: inactive[14.2 µM]; IMPase Li cell: inactive

How did CC(CS(=O)(=O)c1ccc2c(c1)NC(=O)CS2)C(=O)NCc1ccccc1Cl (centres undefined) do in these assays?
Tb PFK inh-1: 13µM; MBNL1 CUG block: inactive; Tb PFK KinaseGlo: 1.7µM; Tb PFK inh-2: 1.9µM

Results for C[C@H]1C2C=C[C@H]1[C@@H](C(=O)O)[C@@H]2c1c2ccc(=O)c(O)c-2oc2c(O)c(O)ccc12 ?
GoLoco inh red: inactive[14.2 µM]; IMPase Li cell: inactive

What do the screens show for `C[As+](C)(c1ccc(Br)c([N+](=O)[O-])c1)c1ccc(Br)c([N+](=O)[O-])c1.O=[N+]([O-])O`?
GoLoco inh red: inactive[14.2 µM]; IMPase Li cell: inactive

Results for NS(=O)(=O)c1ccc(NC(=S)NC2CCCC2)cc1 ?
GoLoco inh red: inactive; Tb PFK inh-1: inconclusive; NPSR antagonist: inactive; IMPase Li cell: inactive; Tb PFK KinaseGlo: inactive; Tb PFK inh-2: inactive

How did Oc1ccc(Cl)cc1Cl do in these assays?
GoLoco inh red: inactive; IMPase Li cell: inactive

Results for CC(C)C(C(=O)O)N1C(=O)/C(=C/C=C/c2ccco2)SC1=S (centres undefined) ?
GoLoco inh red: inactive; Tb PFK inh-1: inconclusive; NPSR antagonist: inactive; MBNL1 CUG block: inconclusive; IMPase Li cell: inactive; Tb PFK KinaseGlo: 8.49µM; Tb PFK inh-2: 21.3µM

What do the screens show for `Nc1nn2cc(-c3ccccc3)nc2c2ccccc12`?
GoLoco inh red: inactive; Tb PFK inh-1: inconclusive; NPSR antagonist: inactive; MBNL1 CUG block: inactive; IMPase Li cell: inactive; Tb PFK KinaseGlo: inactive; Tb PFK inh-2: inconclusive

How did COC(=O)[C@@]1(Cc2ccccc2)[C@H]2c3cc(C(=O)N(C)C)[nH]c3C[C@H]2CN1C(=O)c1ccccc1 do in these assays?
GoLoco inh red: inactive; IMPase Li cell: inactive
